Laboratory results as given in PubChem BioAssay (NCI).
About 79,000 compounds went through this panel and 15% of them were active in at least one assay; those are over-represented in the sample as a whole. A number with no mark means an inactive call. Calls of active or inactive are those of the source. No stated cut-off is given here; in the data, active means growth inhibition above about 70%; inactive means the rest.

Columns and labels:
[1] = NCI Yeast Anticancer Drug Screen. Data for the rad50 strain (AID 155);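 further: 0% = growth of vehicle-only cultures of the same strain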; conditions: S. cerevisiae rad50 strain growth inhibition, stronger effect = higher value
Summary of the method: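 Yeast carrying a defined DNA repair defect were exposed to test compounds, and growth was compared with vehicle-treated controls to give percent inhibition.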

[2] = NCI Yeast Anticancer Drug Screen. Data for the mec2-1 strain (AID 157); conditions: S. cerevisiae mec2-1 strain, stronger effect = higher value
Summary of the method: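 Cells of the genetically defined mec2-1 yeast strain are incubated with test compound. Inhibition of growth is calculated against vehicle-treated controls.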

[3] = NCI Yeast Anticancer Drug Screen. Data for the sgs1 mgt1 strain (AID 161);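 further: 0% = growth of cultures given vehicle only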; conditions: S. cerevisiae sgs1 mgt1 strain, stronger effect = higher value
Summary of the method: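 Inhibition of yeast growth, normalised to vehicle-treated controls, is reported for a strain bearing genetic alterations in DNA damage repair.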

[4] = NCI Yeast Anticancer Drug Screen. Data for the cln2 rad14 strain (AID 165);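 further: 0% = growth equal to vehicle treated cultures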; conditions: S. cerevisiae cln2 rad14 strain, stronger effect = higher value
Summary of the method: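 The screen exposed genetically defined yeast (cln2 rad14) to test compounds and scored growth inhibition relative to vehicle-treated controls.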

[5] = NCI Yeast Anticancer Drug Screen. Data for the bub3 strain (AID 167); conditions: S. cerevisiae bub3 mutant strain, stronger effect = higher value
Summary of the method: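 Compounds were applied to a genetically altered yeast strain carrying a cell-cycle control defect. Growth inhibition was scored against vehicle-treated controls.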

[6] = NCI Yeast Anticancer Drug Screen. Data for the mlh1 rad18 strain (AID 175); conditions: S. cerevisiae mlh1 rad18 strain growth inhibition, stronger effect = higher value
Summary of the method: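 Compound-treated yeast growth, normalised to vehicle controls. Strain bears defined DNA repair mutations.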

[7] = at 5.0 µM (retest, dose inferred, filed as 0.5)
[8] = at 50.0 µM (retest, dose inferred, filed as 5.0)

O=C(Nc1cccc2ccccc12)OCC1CCc2ccccc2C1 (stereo not given)
growth inhibition [1, 7]: -1% | growth inhibition [1, 8]: 6% | growth inhibition ([1]; at 50.0 µM): 12.9% | growth inhibition [2, 7]: -6% | growth inhibition [2, 8]: 2% | growth inhibition ([2]; at 50.0 µM): 22.6% | growth inhibition [3, 7]: -4% | growth inhibition [3, 8]: 17% | growth inhibition ([3]; at 50.0 µM): 54.2% | growth inhibition [4, 7]: -8% | growth inhibition [4, 8]: -9% | growth inhibition ([4]; at 50.0 µM): 9.25% | growth inhibition [5, 7]: -2% | growth inhibition [5, 8]: 29% | growth inhibition ([5]; at 50.0 µM): 72.2% (active) | growth inhibition [6, 7]: -5% | growth inhibition [6, 8]: 27% | growth inhibition ([6]; at 50.0 µM): 31.1%

O=C1C(=O)C(CCCO)(CCCO)CCCCCCCCC1(CCCO)CCCO
growth inhibition [1, 7]: -9% | growth inhibition [1, 8]: -3% | growth inhibition ([1]; at 50.0 µM): 31.4% | growth inhibition [2, 7]: 5% | growth inhibition [2, 8]: -11% | growth inhibition ([2]; at 50.0 µM): -35.1% | growth inhibition [3, 7]: 5% | growth inhibition [3, 8]: 8% | growth inhibition ([3]; at 50.0 µM): 0% | growth inhibition [4, 7]: 6% | growth inhibition [4, 8]: 19% | growth inhibition ([4]; at 50.0 µM): 63.8% | growth inhibition [5, 7]: 13% | growth inhibition [5, 8]: -7% | growth inhibition ([5]; at 50.0 µM): -6.5% | growth inhibition [6, 7]: -8% | growth inhibition [6, 8]: 0% | growth inhibition ([6]; at 50.0 µM): -5.95%

COC(=O)c1ccccc1NC(=O)C(=O)Cc1nc2c3c(ccc2[nH]c1=O)C(=O)c1ccccc1C3=O
growth inhibition [1, 7]: 35% | growth inhibition [1, 8]: 98% (active) | growth inhibition ([1]; at 50.0 µM): 85.4% (active) | growth inhibition [2, 7]: 12% | growth inhibition [2, 8]: 99% (active) | growth inhibition ([2]; at 50.0 µM): 25.8% | growth inhibition [3, 7]: 6% | growth inhibition [3, 8]: 99% (active) | growth inhibition ([3]; at 50.0 µM): 16.2% | growth inhibition [4, 7]: 5% | growth inhibition [4, 8]: 98% (active) | growth inhibition ([4]; at 50.0 µM): -26.9% | growth inhibition [5, 7]: 6% | growth inhibition [5, 8]: 99% (active) | growth inhibition ([5]; at 50.0 µM): 16.3% | growth inhibition [6, 7]: 16% | growth inhibition [6, 8]: 66% | growth inhibition ([6]; at 50.0 µM): 66.6%

CCOc1c(N=Nc2ccc(OC)cc2)c(-c2ccccc2)nn1C(N)=S
growth inhibition [1, 7]: 4% | growth inhibition [1, 8]: 36% | growth inhibition ([1]; at 50.0 µM): 12.3% | growth inhibition [2, 7]: -2% | growth inhibition [2, 8]: 34% | growth inhibition ([2]; at 50.0 µM): 38% | growth inhibition [3, 7]: 10% | growth inhibition [3, 8]: 73% (active) | growth inhibition ([3]; at 50.0 µM): 25.8% | growth inhibition [4, 7]: 6% | growth inhibition [4, 8]: 9% | growth inhibition ([4]; at 50.0 µM): 3.1% | growth inhibition [5, 7]: 3% | growth inhibition [5, 8]: 71% (active) | growth inhibition ([5]; at 50.0 µM): 70.2% (active) | growth inhibition [6, 7]: 0% | growth inhibition [6, 8]: 27% | growth inhibition ([6]; at 50.0 µM): 23.9%

O=C1C2=C(CCCC2)C(=O)C(Cl)C1Cl (stereo not given)
growth inhibition [1, 7]: 36% | growth inhibition [1, 8]: 98% (active) | growth inhibition ([1]; at 50.0 µM): 97.8% (active) | growth inhibition [2, 7]: 32% | growth inhibition [2, 8]: 99% (active) | growth inhibition ([2]; at 50.0 µM): 99.3% (active) | growth inhibition [3, 7]: 24% | growth inhibition [3, 8]: 99% (active) | growth inhibition ([3]; at 50.0 µM): 99.5% (active) | growth inhibition [4, 7]: 9% | growth inhibition [4, 8]: 99% (active) | growth inhibition ([4]; at 50.0 µM): 99.1% (active) | growth inhibition [5, 7]: 56% | growth inhibition [5, 8]: 99% (active) | growth inhibition ([5]; at 50.0 µM): 99.5% (active) | growth inhibition [6, 7]: 62% | growth inhibition [6, 8]: 99% (active) | growth inhibition ([6]; at 50.0 µM): 99.5% (active)

C[N+]1=C(/C=C\c2ccc(O)c3ccccc23)C(C)(C)c2ccccc21
growth inhibition [1, 7]: -2% | growth inhibition [1, 8]: 82% (active) | growth inhibition ([1]; at 50.0 µM): 40.5% | growth inhibition [2, 7]: 3% | growth inhibition [2, 8]: 89% (active) | growth inhibition ([2]; at 50.0 µM): 50.2% | growth inhibition [3, 7]: -2% | growth inhibition [3, 8]: 92% (active) | growth inhibition ([3]; at 50.0 µM): 36% | growth inhibition [4, 7]: -4% | growth inhibition [4, 8]: 83% (active) | growth inhibition ([4]; at 50.0 µM): 54.9% | growth inhibition [5, 7]: 15% | growth inhibition [5, 8]: 82% (active) | growth inhibition ([5]; at 50.0 µM): 38.5% | growth inhibition [6, 7]: 28% | growth inhibition [6, 8]: 82% (active) | growth inhibition ([6]; at 50.0 µM): 43.7%

O=c1c(Cc2c[nH]c3ccccc23)coc2ccccc12
growth inhibition [1, 7]: 0% | growth inhibition [1, 8]: 95% (active) | growth inhibition ([1]; at 50.0 µM): 24.2% | growth inhibition [2, 7]: 8% | growth inhibition [2, 8]: 91% (active) | growth inhibition ([2]; at 50.0 µM): 7.85% | growth inhibition [3, 7]: 3% | growth inhibition [3, 8]: 84% (active) | growth inhibition ([3]; at 50.0 µM): 51.1% | growth inhibition [4, 7]: 10% | growth inhibition [4, 8]: 92% (active) | growth inhibition ([4]; at 50.0 µM): -69.5% | growth inhibition [5, 7]: 9% | growth inhibition [5, 8]: 98% (active) | growth inhibition ([5]; at 50.0 µM): 14.1% | growth inhibition [6, 7]: 0% | growth inhibition [6, 8]: 95% (active) | growth inhibition ([6]; at 50.0 µM): 21.8%

O=[N+]([O-])c1ccc2c(c1)[n+]([O-])c1[nH]c3ccccc3c1[n+]2[O-] (tested in a mixture with another compound)
growth inhibition [1, 7]: 85% (active) | growth inhibition [1, 8]: 88% (active) | growth inhibition ([1]; at 50.0 µM): 93.2% (active) | growth inhibition [2, 7]: 55% | growth inhibition [2, 8]: 89% (active) | growth inhibition ([2]; at 50.0 µM): 87.4% (active) | growth inhibition [3, 7]: 68% | growth inhibition [3, 8]: 91% (active) | growth inhibition ([3]; at 50.0 µM): 82.9% (active) | growth inhibition [4, 7]: 48% | growth inhibition [4, 8]: 85% (active) | growth inhibition ([4]; at 50.0 µM): 89.8% (active) | growth inhibition [5, 7]: 64% | growth inhibition [5, 8]: 90% (active) | growth inhibition ([5]; at 50.0 µM): 81.8% (active) | growth inhibition [6, 7]: 78% (active) | growth inhibition [6, 8]: 91% (active) | growth inhibition ([6]; at 50.0 µM): 86.3% (active)

O=C(NC[N+]12CCO[B-]1(c1ccc(Br)cc1)OCC2)c1ccccc1O (stereo not given)
growth inhibition [1, 7]: 10% | growth inhibition [1, 8]: 48% | growth inhibition ([1]; at 50.0 µM): 65.2% | growth inhibition [2, 7]: 11% | growth inhibition [2, 8]: 43% | growth inhibition ([2]; at 50.0 µM): 56.2% | growth inhibition [3, 7]: 23% | growth inhibition [3, 8]: 51% | growth inhibition ([3]; at 50.0 µM): 60.2% | growth inhibition [4, 7]: -4% | growth inhibition [4, 8]: 38% | growth inhibition ([4]; at 50.0 µM): 21.3% | growth inhibition [5, 7]: 26% | growth inhibition [5, 8]: 63% | growth inhibition ([5]; at 50.0 µM): 61.5% | growth inhibition [6, 7]: 24% | growth inhibition [6, 8]: 72% (active) | growth inhibition ([6]; at 50.0 µM): 87.9% (active)

Cc1ccc(C)c2c3c([nH]c12)-c1ccccc1CC3
growth inhibition [1, 7]: 1% | growth inhibition [1, 8]: 3% | growth inhibition ([1]; at 50.0 µM): 98.5% (active) | growth inhibition [2, 7]: -3% | growth inhibition [2, 8]: 2% | growth inhibition ([2]; at 50.0 µM): 92.8% (active) | growth inhibition [3, 7]: -4% | growth inhibition [3, 8]: 10% | growth inhibition ([3]; at 50.0 µM): 83.5% (active) | growth inhibition [4, 7]: -1% | growth inhibition [4, 8]: 7% | growth inhibition ([4]; at 50.0 µM): 80% (active) | growth inhibition [5, 7]: 0% | growth inhibition [5, 8]: 4% | growth inhibition ([5]; at 50.0 µM): 96.7% (active) | growth inhibition [6, 7]: 6% | growth inhibition [6, 8]: 9% | growth inhibition ([6]; at 50.0 µM): 94.8% (active)
